Structures can show the parent of a compound that is named as a salt. ± gives the standard deviation.

This assay relates to Jurkat. Description: mean cell size (FSC-A) relative to DMSO control (fraction of control); higher = larger cells. Particulars: 48 h. In outline:
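Jurkat cells at 600 cells/µl were incubated for 1 h and then treated for 48h with the Enzo Screen-Well FDA Approved Drug Library v2.0 at 25µM, with DMSO at 0.9% (v/v) final. Compounds that reduced counts below 20% of controls were retested in 10-fold dilutions down to 25nM. Cell count and mean cell size, taken as forward scatter area, were measured by flow cytometry relative to solvent-only controls. Each plate carried 6-12 controls, and values are means of 3 biological replicates.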
With `C[C@]12C=CC(=O)N[C@@H]1CC[C@@H]1[C@@H]2CC[C@]2(C)[C@@H](C(=O)Nc3cc(C(F)(F)F)ccc3C(F)(F)F)CC[C@@H]12` [Dutasteride] (concentration: 25 µM), the mean cell size turned out to be 0.983 ± 0.052.
`CCc1ccc(CCOc2ccc(CC3SC(=O)NC3=O)cc2)nc1` (stereo not drawn) [Pioglitazone·HCl] (concentration: 25 µM) displayed a mean cell size of 0.966 ± 0.039.
As to `Oc1ccc(C2CNCCc3c2cc(O)c(O)c3Cl)cc1` (stereo not drawn) [Fenoldopam Mesylate] (concentration: 25 µM), the mean cell size came out at 0.886 ± 0.059.
With `CC1=C(C(=O)O)N2C(=O)[C@@H](NC(=O)[C@H](N)c3ccc(O)cc3)[C@H]2SC1` [Cefadroxil] (concentration: 25 µM) the figure was 0.937 ± 0.014; with `CC[C@H]1OC(=O)[C@H](C)[C@@H](O[C@H]2C[C@@](C)(OC)[C@@H](O)[C@H](C)O2)[C@H](C)[C@@H](O[C@@H]2O[C@H](C)C[C@H](N(C)C)[C@H]2O)[C@](C)(O)C[C@@H](C)CN(C)[C@H](C)[C@@H](O)[C@]1(C)O` [Azithromycin] (concentration: 25 µM), 0.948 ± 0.027.
With `O=P(O)(O)C(O)(Cc1cccnc1)P(=O)(O)O` [Risredonic Acid] (concentration: 25 µM) the figure was 0.964 ± 0.048.
The compound `COc1cccc2c1C(=O)c1c(O)c3c(c(O)c1C2=O)C[C@@](O)(C(=O)CO)C[C@@H]3O[C@H]1C[C@H](N)[C@@H](O)[C@H](C)O1` [Epirubicin·HCl] (concentration: 250 nM) displayed a mean cell size of 1.42 ± 0.022.
Under `COc1ccc(OC)c(C(O)CNC(=O)CN)c1` (stereo not drawn) [Midodrine·HCl] (concentration: 25 µM) stands 0.942 ± 0.065.

For the origin of these results see the supplement of paper PMC4709259.
